In the library only some 7.4% were active in any assay of this set; here they are far more common.
SNCA viab count – reduces viability of HEK-293 SNCA reporter cells. HEK-293-SNCA-luc viability, GF-AFC fluorescence, 24 h. Potency, µM (highest dose often 57.1 µM), for the others: top-dose activity change, negative = cytotoxicity, most hits filed as cytotoxic. 150,000 tested, 0.12% active. AID 1671193;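 further: 0% = DMSO-treated cells and -100% = medium-only wells without cells; nearly all actives have a fitted effect of over 30% in size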
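HEK-293-SNCA-luc cells (1500/well) plated 24 h, then exposed 24 h to a dilution series; GF-AFC added 30 min at 37C, fluorescence 405/540 nm; normalised to medium-only and DMSO wells, Hill fit.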
FLuc inh – blocks purified firefly luciferase enzyme activity. AID 1347043. Potency, µM (series often up to 115 µM), actives largely listed as inhibitors. P08659. 76,000 tested, 2.5% active. purified P. pyralis luciferase, luminescence, biochemical; further: nearly all actives have a fitted effect of over 65% in size
Target sequence (P08659 whole entry, looked up): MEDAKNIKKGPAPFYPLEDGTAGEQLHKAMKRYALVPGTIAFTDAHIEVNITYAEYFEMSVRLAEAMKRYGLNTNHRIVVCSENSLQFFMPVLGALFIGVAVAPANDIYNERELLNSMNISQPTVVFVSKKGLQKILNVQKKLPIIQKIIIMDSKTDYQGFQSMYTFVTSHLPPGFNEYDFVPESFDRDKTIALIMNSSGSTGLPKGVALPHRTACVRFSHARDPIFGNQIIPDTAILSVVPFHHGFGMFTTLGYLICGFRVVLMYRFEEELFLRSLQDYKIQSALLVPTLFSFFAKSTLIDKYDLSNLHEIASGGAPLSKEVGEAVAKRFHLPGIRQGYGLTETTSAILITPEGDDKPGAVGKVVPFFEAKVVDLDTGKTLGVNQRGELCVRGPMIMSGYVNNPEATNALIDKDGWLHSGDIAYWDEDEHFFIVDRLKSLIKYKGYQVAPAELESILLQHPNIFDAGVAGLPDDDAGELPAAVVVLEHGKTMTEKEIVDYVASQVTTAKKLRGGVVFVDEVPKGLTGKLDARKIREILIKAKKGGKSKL
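Purified 10nM P. pyralis luciferase with 10uM D-luciferin and 10uM ATP in 50mM Tris acetate pH 7.5, 10mM Mg acetate, 0.01% Tween-20, 0.05% BSA. qHTS titration; luminescence read by CCD imager.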
hNpr1 antagonist – antagonists of human natriuretic peptide receptor Npr1; HEK293 hNpr1 GloSensor cGMP, ANP-stimulated luminescence; Potency, µM (doses to about 46.3 µM), for the others: at the top dose activity change, negative = inhibition, usual class: inhibitors; 76,000 tested, 1.6% active; calls by dose curve; further: nearly all actives have a fitted effect of over 60% in size
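HEK293 cells stably expressing human Npr1 and cGMP GloSensor pGS-40F, loaded 2 h with 2% GloSensor reagent, given compound 30 min at room temperature. Luminescence read before and 20 min after 0.1 nM hNppA.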
HEK293 tox – cytotoxic compounds in HEK 293 cells; HEK 293 viability, ATP luminescence (CellTiter-Glo), 48-72 h; Potency, µM (titrated, usually from 115 µM), inactives show at the top dose activity change, negative = cytotoxicity, most hits filed as inhibitors; 94,000 tested, 6.6% active; further: nearly all actives have a fitted effect of over 60% in size
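Cells seeded first (HEK 293, 250 cells/well), then compound added by pintool. Incubation ran 48 or 72 hr at 37 degree Celsius. CellTiter-Glo was added and luminescence imaged after 10 min at room temperature.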
3T3 cytotox – NIH 3T3 cell cytotoxicity | 94,000 tested, 4.3% active | NIH 3T3 viability, CellTiter-Glo ATP luminescence, 48-72 h | Potency, µM (top dose mostly 96.7 µM), without a hit: at the highest dose activity change, negative = cytotoxicity, actives largely listed as inhibitors; further: nearly all actives have a fitted effect of over 55% in size
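Cells were seeded at 400 per well, treated with pin-transferred compound, and kept 48 or 72 hr at 37 °C before CellTiter-Glo addition and luminescence imaging of cellular ATP.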
SNCA expr inhib – inhibitors of alpha-synuclein (SNCA) gene expression. AID 1671194. Potency, µM (series often up to 57.2 µM), inactives show at the highest dose activity change, negative = inhibition, usual class: inhibitors. HEK-293 SNCA-luciferase knock-in, luminescence, 24 h. 140,000 tested, 0.17% active;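 further: plate controls were DMSO cells for no effect and cell-free wells for full effect; nearly all actives have a fitted effect of over 45% in size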
Numbers without * were called inactive; [ ] = dose if it differs, or a comment. Unless noted, the call rests on the fitted dose curve; in most records, active means well fitted curve in the direction sought with a large enough effect; inconclusive means small, poorly fitted or top-dose-only effect, or another doubt; inactive means no such curve, though single readings can be large; an effect the other way counts as inactive or inconclusive. Unless noted, on the % scale 0 is the no-effect control and ±100 the full control effect; potency means the concentration at half of the fitted maximal effect.

What do the screens show for `Cc1ccc(-c2cnc([C@@H]3COCCN3Cc3ccncc3)[nH]2)cc1`?
SNCA viab count: 1%[87.6 µM]; FLuc inh: inactive; hNpr1 antagonist: 4%[70.6 µM]; HEK293 tox: -6%[172 µM]; 3T3 cytotox: 2%[174 µM]; SNCA expr inhib: inconclusive

What do the screens show for `CCCn1nc(C)cc1CN(C)C(=O)c1ccc2c(c1)C(O)CCCCCN2C` (stereo not given)?
SNCA viab count: -5%; FLuc inh: inactive; hNpr1 antagonist: -21%; HEK293 tox: inconclusive; 3T3 cytotox: inconclusive; SNCA expr inhib: -21%

What do the screens show for `Cc1ncsc1C(=O)N1CCCC(CCc2ccc(F)cc2F)C1` (stereo not given)?
SNCA viab count: -3%; FLuc inh: inactive; hNpr1 antagonist: -22%; HEK293 tox: 89µM*; 3T3 cytotox: inconclusive; SNCA expr inhib: 10%

Results for Cc1cccc(-c2noc([C@@H]3Cc4nc[nH]c4CN3C(=O)C3CCCCC3)n2)c1 ?
SNCA viab count: -10%[87.6 µM]; FLuc inh: 56µM*; hNpr1 antagonist: -1%[70.6 µM]; HEK293 tox: inconclusive; 3T3 cytotox: inconclusive; SNCA expr inhib: 13%[87.6 µM]

Results for CC(C)N1C(=O)CO[C@H]2CN(C(=O)c3ccncc3)C[C@H]21 ?
SNCA viab count: 3%[87.6 µM]; FLuc inh: inactive; hNpr1 antagonist: -3%[70.6 µM]; HEK293 tox: 2%[230 µM]; 3T3 cytotox: -11%[174 µM]; SNCA expr inhib: 4%[87.6 µM]

Results for Fc1cccc(-c2cc3c(cn2)CN(Cc2ccncc2)CCN3)c1 ?
SNCA viab count: -9%[87.6 µM]; FLuc inh: 40µM*; hNpr1 antagonist: -23%[70.6 µM]; HEK293 tox: inconclusive; 3T3 cytotox: -23%[138 µM]; SNCA expr inhib: 9%[87.6 µM]

Results for N#Cc1cccc(NC(=S)N[C@H]2CO[C@H]3[C@@H]2OC[C@@H]3n2nnnc2Oc2ccccc2)c1 ?
SNCA viab count: -16%; FLuc inh: inactive; hNpr1 antagonist: -15%; HEK293 tox: inconclusive; 3T3 cytotox: inconclusive; SNCA expr inhib: inconclusive

How did Cc1ccc(-c2cc3c(=O)n(CCNC(=O)c4ccccc4F)ccn3n2)cc1C do in these assays?
SNCA viab count: 5%; FLuc inh: 2µM*; hNpr1 antagonist: 5%; HEK293 tox: inconclusive; 3T3 cytotox: -21%; SNCA expr inhib: 92%

How did CCN1c2cc(C(=O)Nc3ccc(N4CCOCC4)cc3)ccc2C(=O)N2CCCCC21 (stereo not given) do in these assays?
SNCA viab count: 18%[12.5 µM]; FLuc inh: inactive; hNpr1 antagonist: 0%; HEK293 tox: inconclusive; 3T3 cytotox: 20µM*; SNCA expr inhib: 4%

How did CCn1ncc(N2CCCC(CC(=O)NCc3cccc(C)c3)C2)cc1=O (stereo not given) do in these assays?
SNCA viab count: 4%; FLuc inh: inactive; hNpr1 antagonist: -2%; HEK293 tox: 1%; 3T3 cytotox: -4%; SNCA expr inhib: 29%

Results for Cc1nn(-c2ccc(C(F)(F)F)cc2)c(C)c1[C@@H]1C=C[C@@H](NC(=O)CCC(=O)O)C1 ?
SNCA viab count: -4%[87.6 µM]; FLuc inh: inconclusive; hNpr1 antagonist: 0%[70.6 µM]; HEK293 tox: inconclusive; 3T3 cytotox: inconclusive; SNCA expr inhib: 21%[87.6 µM]

What do the screens show for `CN(Cc1cccc(CCN)c1)Cc1cnn(-c2ccc(F)cc2)c1`?
SNCA viab count: inconclusive; FLuc inh: inactive; hNpr1 antagonist: 1%; HEK293 tox: inconclusive; 3T3 cytotox: 45µM*; SNCA expr inhib: 32%

What do the screens show for `CCS(=O)(=O)c1oc(-c2ccc(F)cc2)nc1S(=O)(=O)c1ccccc1`?
SNCA viab count: 7.9µM*; SNCA expr inhib: inconclusive

High-throughput results (PubChem BioAssay)
